Where “and” joins values, the source holds several entries; their conditions need not be identical. Equal values may be shown once. A structure can be active in one record and inactive in another. Calls of active or inactive are those of the source. How the source made its calls: active means hit-call score of the fitted dose curve at least 0.9, where 1 is the maximum; inactive means score below 0.9.
Assays:
TTR (gene 7276) = assay: CCTE_GLTED_hTTR_0.125uM: CCTE's human Transthyretin (hTTR) Inhibition Assay, with 0.125uM TTR, Great Lakes Toxicology and Ecology Division (GLTED) Lab (AID 2284431);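 further: hits lower the fluorescence signal relative to DMSO baseline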
Method in brief: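 TTR 0.125uM + test chemical, 2 h; ANSA probe displacement; ex 380/em 475 fluorescence; signal loss vs DMSO control.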

[1] = CCTE_Padilla_ZF_Score.Blood_pooling: CCTE's 144 Hour Post-fertilization zebrafish Assay Score for Blood Pooling, Padilla Lab (AID 2284415)
Description: CCTE_Padilla_ZF_Phenotype_Score is a whole embryo, multiplexed assay using zebrafish ova exposed for 144 hours post fertilization on a 96-well plate.CCTE_Padilla_ZF_Score.Blood_pooling is one of one assay component(s) measured or calculated from the CCTE_Padilla_ZF_Phenotype_Score assay. It is designed to make measurements of zebrafish development as detected with brightfield microscopy of developing zebrafish embryos.Data from the assay component CCTE_Padilla_ZF_Score.Blood_pooling was analyzed into 1 assay endpoints. This assay endpoint, CCTE_Padilla_ZF_Score.Blood_pooling, was analyzed in the positive analysis fitting direction relative to DMSO as the negative control and baseline of activity. Using a type of viability reporter, gain-of-signal activity can be used to understand changes in developmentals as they relate to the whole embryo. To generalize the intended target to other relatable targets, this assay endpoint is annotated to the zebrafish development intended target family, where the subfamily is swim bladder morphogenesis.
Zebrafish husbandry: Wild type adult zebrafish (Danio rerio; undefined outbred stock obtained from Aquatic Research Organisms, Hampton, NH, 03842) were housed in an AAALAC-approved animal facility at 28C with a 14:10 h light: dark cycle (lights on at 08:30 h). Adult fish (2-3 females per male; density = 15-20 adults per tank) were kept in one of several 9-liter (L) flow-through colony tanks (Aquaneering Inc., San Diego, CA). All adults in a colony tank were placed in a 2 L (static) breeding tank (Aquatic Habitats, Apopka, FL) one hour prior to light onset. Typically, adults from two to three colony tanks were mated on the same day. Two hours after light onset the adults were returned to the colony tank. […]

[2] = CCTE_Padilla_ZF_Score.Any: CCTE's 144 Hour Post-fertilization zebrafish Assay Score for Any Mortality or Malformation, Padilla Lab (AID 2284416)
Method in brief: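 Wild-type zebrafish embryos with chorions, one per well in 10% Hanks' from 6–8 hpf, dosed in sealed plates at 26 C, 14:10 h light:dark; rinsed at 5 dpf; blinded scoring at 6 dpf for death or malformation, versus DMSO.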

COP(=S)(OC)Oc1ccc(SC)c(C)c1
AC50 (TTR (gene 7276)): 6.11 µM (active)

COP(=S)(OC)Oc1ccc([N+](=O)[O-])cc1
AC50 (TTR (gene 7276)): 21.3 µM (active)

O=C(O)C(F)(F)C(F)(F)C(F)(F)C(F)(F)C(F)(F)C(F)(F)C(F)(F)F
outcome [1]: inactive
AC50 [2]: 2.43 µM (active) and 81.8 µM (active)
outcome [2]: inactive
AC50 (TTR (gene 7276)): 159 nM (active) and 82.9 nM (active)

Oc1ccc(Cl)cc1Cc1ccccc1
AC50 (TTR (gene 7276)): 0.455 µM (active)

CCCN(CCC)c1c([N+](=O)[O-])cc(C(F)(F)F)cc1[N+](=O)[O-]
AC50 (TTR (gene 7276)): 26.1 µM (active)

Oc1cc(Cl)ccc1Oc1ccc(Cl)cc1Cl
AC50 (TTR (gene 7276)): 0.219 µM (active)

O=C(O)CCCOc1ccc(Cl)cc1Cl
AC50 (TTR (gene 7276)): 2.54 µM (active)

O=S(=O)(O)C(F)(F)C(F)(F)C(F)(F)C(F)(F)C(F)(F)C(F)(F)C(F)(F)C(F)(F)F
AC50 [1]: 10 µM (active)
outcome [1]: inactive
AC50 [2]: 8.52 µM (active) and 3.26 µM (active)
AC50 (TTR (gene 7276)): 115 nM (active) and 159 nM (active)

O=C(O)COc1ccc(Cl)cc1Cl
AC50 (TTR (gene 7276)): 8.12 µM (active) and 10.7 µM (active)

C#CCN1C(=O)COc2cc(F)c(N3C(=O)C4=C(CCCC4)C3=O)cc21
AC50 (TTR (gene 7276)): 13.3 µM (active)

From PubChem BioAssay (EPA / NIEHS)
